Experimental data from PubChem BioAssay (NCI).
Values joined by “and” are separate entries in the source; they are usually repeats but may differ in a detail not shown here. Identical values can stand only once. About 79,000 compounds went through this panel and 15% of them were active in at least one assay; those are over-represented in the sample as a whole. Some compounds were tested as several samples or in several runs, with calls that do not always agree. Active and inactive are the calls of the source. No stated cut-off is given here; in the data, active means growth inhibition above about 70%; inactive means the rest.

Legend:
[1] = NCI Yeast Anticancer Drug Screen. Data for the rad50 strain (AID 155);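 further: 0% = growth of vehicle-only cultures of the same strain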; settings: S. cerevisiae rad50 strain growth inhibition, stronger effect = higher value
Summary of the method: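 Yeast carrying a defined DNA repair defect were exposed to test compounds, and growth was compared with vehicle-treated controls to give percent inhibition.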

[2] = NCI Yeast Anticancer Drug Screen. Data for the mec2-1 strain (AID 157); settings: S. cerevisiae mec2-1 strain, stronger effect = higher value
Summary of the method: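 Test agents were screened against the mec2-1 yeast strain, with defined DNA repair or cell cycle alteration. Growth was scored as inhibition against vehicle-only controls.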

[3] = NCI Yeast Anticancer Drug Screen. Data for the sgs1 mgt1 strain (AID 161);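 further: 0% = growth of cultures given vehicle only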; settings: S. cerevisiae sgs1 mgt1 strain, stronger effect = higher value
Summary of the method: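 Inhibition of yeast growth, normalised to vehicle-treated controls, is reported for a strain bearing genetic alterations in DNA damage repair.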

[4] = NCI Yeast Anticancer Drug Screen. Data for the cln2 rad14 strain (AID 165);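 further: 0% = growth equal to vehicle treated cultures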; settings: S. cerevisiae cln2 rad14 strain, stronger effect = higher value
Summary of the method: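 Growth of compound-exposed yeast (cln2 rad14 genotype) measured and expressed as inhibition relative to vehicle.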

[5] = NCI Yeast Anticancer Drug Screen. Data for the bub3 strain (AID 167); settings: S. cerevisiae bub3 mutant strain, stronger effect = higher value
Summary of the method: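 Compounds were applied to a genetically altered yeast strain carrying a cell-cycle control defect. Growth inhibition was scored against vehicle-treated controls.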

[6] = NCI Yeast Anticancer Drug Screen. Data for the mlh1 rad18 strain (AID 175); settings: S. cerevisiae mlh1 rad18 strain growth inhibition, stronger effect = higher value
Summary of the method: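 In this whole-cell yeast screen, a strain with altered DNA damage repair is challenged with compound, and its growth is measured against matched vehicle-treated controls.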

[7] = at 5.0 µM (retest, dose inferred, filed as 0.5)
[8] = at 50.0 µM (retest, dose inferred, filed as 5.0)

Compound | growth inhibition [1, 7] | growth inhibition [1, 8] | growth inhibition ([1]; at 50.0 µM) | growth inhibition [2, 7] | growth inhibition [2, 8] | growth inhibition ([2]; at 50.0 µM) | growth inhibition [3, 7] | growth inhibition [3, 8] | growth inhibition ([3]; at 50.0 µM) | growth inhibition [4, 7] | growth inhibition [4, 8] | growth inhibition ([4]; at 50.0 µM) | growth inhibition [5, 7] | growth inhibition [5, 8] | growth inhibition ([5]; at 50.0 µM) | growth inhibition [6, 7] | growth inhibition [6, 8] | growth inhibition ([6]; at 50.0 µM)
CCCn1cnc2c(SCc3ccc(Cl)cc3)nc(N)nc21 | -7% (inactive) | 21% (inactive) | 96.9% (active) | -5% (inactive) | -10% (inactive) | 97.5% (active) | -3% (inactive) | 16% (inactive) | 96.2% (active) | -32% (inactive) | -64% (inactive) | 92.8% (active) | -20% (inactive) | 7% (inactive) | 97% (active) | -6% (inactive) | 36% (inactive) | 98% (active)
CCOC(=O)c1ccc(NCc2ccc3ccccc3n2)cc1 | -3% (inactive) | 15% (inactive) | 71.6% (active) | -11% (inactive) | 14% (inactive) | 51.5% (inactive) | -28% (inactive) | 44% (inactive) | 79.4% (active) | -6% (inactive) | 4% (inactive) | 19.1% (inactive) | 11% (inactive) | 55% (inactive) | -11.1% (inactive) | -2% (inactive) | 57% (inactive) | 74.3% (active)
C#CC(C)(C)OC(=O)Nc1ccccc1 | 5% (inactive) | 86% (active) | 12.6% (inactive) and 89.2% (active) | -14% (inactive) | 62% (inactive) | 9.3% (inactive) and 43.6% (inactive) | -2% (inactive) | 80% (active) | -10.1% (inactive) and 84% (active) | 0% (inactive) | 14% (inactive) | -53% (inactive) and 2.95% (inactive) | -6% (inactive) | 79% (active) | -7.8% (inactive) and 59.4% (inactive) | -3% (inactive) | 80% (active) | 8.4% (inactive) and 86.7% (active)
